{"source": "the supplement of paper PMC11537057", "note": "Where a name gives a salt, the structure may show the parent alone. Among all 1,700 compounds or so, about 15 (0.9%) showed activity.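 How the source made its calls: active = infection cut by 80% or more with cell growth above 90% in both runs; inactive = the rest.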 Only a selection was taken, and actives are over-represented in it overall.", "data": [{"system": "HSV-1 strain 17 YFP-ICP4 in A549", "experiment": "HSV-1 infection relative to DMSO (ICP4-YFP per H2B-RFP signal); higher = more viral infection (less antiviral activity), active = hit call of the paper", "settings": "10 µM; 48 h; MOI: 0.1", "protocol": "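Selleck FDA-approved library (L1300) screened in duplicate at 10 µM on A549 H2B-mRuby cells in 384-well plates, infected with HSV-1 strain 17 YFP-ICP4 at MOI 0.1 one hour before drug addition. Imaged after 2 days at 37°C. Cell growth (H2B-RFP) and infection (ICP4-YFP) are expressed as % of DMSO-treated wells. Hits: growth >90% and infection <20% of DMSO.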", "values": [{"compound": "CNC[C@H](O)[C@@H](O)[C@H](O)[C@H](O)CO.CNC[C@H](O)[C@@H](O)[C@H](O)[C@H](O)CO.O=C([O-])CN(CCN(CC(=O)[O-])CC(=O)O)CCN(CC(=O)[O-])CC(=O)O.[Gd+3]", "note": "[Gadopentetate Dimeglumine]", "HSV-1 infection": "77.6% (inactive)"}, {"compound": "COc1ccccc1OCCN", "note": "[Carvedilol EP IMpurity E]", "HSV-1 infection": "82.6% (inactive)"}, {"compound": "CC(C)[C@H]1C(=O)N[C@@H](CCCN=C(N)N)C(=O)NCC(=O)N[C@@H](CC(=O)O)C(=O)N[C@H](Cc2ccccc2)C(=O)N1C", "HSV-1 infection": "86.4% (inactive)"}, {"compound": "CNC(=O)c1ccc2cc([C@@]3(O)CCn4cncc43)ccc2c1", "note": "[TAK-700 (Orteronel)]", "HSV-1 infection": "58.5% (inactive)"}, {"compound": "Cc1cccc(C)c1N(CC(=O)Nc1ccc(-c2ncon2)cc1)C(=O)C1CCS(=O)(=O)CC1", "note": "[Amenamevir]", "HSV-1 infection": "2.63% (active)"}, {"compound": "[OH][Al]([OH])[OH]", "note": "[Aluminium hydroxide]", "HSV-1 infection": "113% (inactive)"}, {"compound": "COc1ccc([C@]2(C#N)CC[C@@H](C(=O)O)CC2)cc1OC1CCCC1", "note": "[Cilomilast]", "HSV-1 infection": "94% (inactive)"}, {"compound": "COc1cc(O)c(C(=O)Nc2nc(C(=O)NCCN(C(C)C)C(C)C)cs2)cc1OC", "note": "[Acotiamide hydrochloride]", "HSV-1 infection": "75.1% (inactive)"}, {"compound": "COc1cc(O)c(C(=O)Nc2nc(C(=O)NCCN(C(C)C)C(C)C)cs2)cc1OC", "note": "[Acotiamide]", "HSV-1 infection": "116% (inactive)"}, {"compound": "Cc1c(-c2ccc(O)cc2)n(Cc2ccc(OCCN3CCCCCC3)cc2)c2ccc(O)cc12", "note": "[Bazedoxifene HCl]", "HSV-1 infection": "26.6% (inactive)"}, {"compound": "Cc1c(-c2ccc(O)cc2)n(Cc2ccc(OCCN3CCCCCC3)cc2)c2ccc(O)cc12", "note": "[Bazedoxifene Acetate]", "HSV-1 infection": "31.7% (inactive)"}, {"compound": "CCCSc1nc(N[C@@H]2C[C@H]2c2ccc(F)c(F)c2)c2nnn([C@@H]3C[C@H](OCCO)[C@@H](O)[C@H]3O)c2n1", "note": "[Ticagrelor]", "HSV-1 infection": "87.1% (inactive)"}, {"compound": "C[C@@H]1CCO[C@H]2Cn3cc(C(=O)NCc4ccc(F)cc4F)c(=O)c(O)c3C(=O)N12", "HSV-1 infection": "122% (inactive)"}, {"compound": "Cc1cc(N2CCN([C@@H]3CN[C@H](C(=O)N4CCSC4)C3)CC2)n(-c2ccccc2)n1", "note": "[Teneligliptin hydrobromide]", "HSV-1 infection": "113% (inactive)"}, {"compound": "CCCCCCCCCCCCCCCCCC(=O)O", "note": "[Stearic acid]", "HSV-1 infection": "86.7% (inactive)"}, {"compound": "O=C([O-])[C@H](O)[C@@H](O)[C@H](O)[C@H](O)CO.O=C([O-])[C@H](O)[C@@H](O)[C@H](O)[C@H](O)CO.[Ca+2]", "note": "[Calcium gluconate]", "HSV-1 infection": "83.3% (inactive)"}, {"compound": "Nc1nc(O)c2ncn(CCC(CO)CO)c2n1", "note": "[Penciclovir]", "HSV-1 infection": "2.92% (active)"}, {"compound": "CC(=O)OCC(CCn1cnc2cnc(N)nc21)COC(C)=O", "note": "[Famciclovir]", "HSV-1 infection": "102% (inactive)"}]}]}
